The values that follow come from PubChem BioAssay.

A short description of test [1]: Wnt pathway potentiators raising nuclear beta-catenin – imaging, WNT3A-conditioned medium, mouse C2C12, NPC library, primary screen (AID 1117326; in the data active = nuclear beta-catenin stimulation mostly above about 4.2%, no sharp cut-off; inactive = mostly below about 10%). To be noted: stronger effect = higher value.
A short description of test [2]: stimulators of insulin release from INS-1E, primary screen, cell-based, 5 mM glucose, NPC library (AID 1117329;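 active = compound raises insulin release from rat beta cells at 5 mM glucose, no numeric limit stated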). To be noted: rat INS-1E insulin secretion, at 10 µM, stronger effect = higher value.
The nature of test [3]: growth inhibition of GSK3B-pretreated HCT116 cells – cell-based, CellTiter-Glo, 0.2 to 20 µM (AID 1117336). To be noted: HCT116 viability after GSK3B inhibitor, at 20 µM, stronger effect = higher value.
Test [4] is described as follows: inhibition of endothelial tube formation, primary screen, imaging, VEGF stimulated, CD31 staining, tube area, NPC library (AID 1117340;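 active = compound that reduces growth-factor-driven endothelial tube area in a mixed cell culture, no cutoff stated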). To be noted: VEGF-stimulated ADSC/ECFC co-culture, at 10 µM, stronger effect = higher value.
The nature of test [5]: GLP1 release stimulators, primary, NCI-H716, NPC library (AID 1117341;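 active = compound raises GLP1 secretion from the human gut endocrine cells, with no numeric limit stated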). To be noted: NCI-H716 cells, at 10 µM, stronger effect = higher value.
Test [6] in a line: HCT116 colon cancer cell growth inhibition, primary screen, CellTiter-Glo luminescence, NPC library (AID 1117342;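 active = compounds that lower survival of HCT116 colon cancer cells in the luminescence readout, no numeric limit stated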). To be noted: at 20 µM (top of the series).
Test [7] in a line: reduced SW480 viability measured with CellTiter-Glo, NPC library, primary (AID 1117343;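 active = compounds that lower viability of the colon cancer cells in the luminescence readout, with no numeric limit stated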). To be noted: CellTiter-Glo luminescence; at 20 µM (top of the series) unless noted. (ATP-based viability assays read luminescence as a measure of living cells.)
A short description of test [8]: NPC library primary testing for decreased DLD-1 cell viability via CellTiter-Glo (AID 1117346;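 active = compounds that lower survival of DLD-1 colon cancer cells in the luminescence readout, no cutoff given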). To be noted: DLD-1 viability, CellTiter-Glo luminescence; at 20 µM (top of the series).
The nature of test [9]: viability loss in pontine glioma line – cell-based, JHH-DIPG-1, MIPE4.0, CellTiter-Glo, qHTS, dose response (AID 1347062; cut-off not given, nearly all actives have AC50 up to about 27 µM). To be noted: JHH-DIPG-1 viability, CellTiter-Glo ATP luminescence.
Test [10] can be described thus: growth inhibition of DIPG cells – cell-based, MIPE5.0 library, qHTS (AID 1347068; cut-off not given, nearly all actives have IC50 up to about 30 µM). To be noted: SU-DIPG-XXV viability. A general note: In qHTS, concentration-response curves come from the screen itself.
Test [11] can be described thus: viability loss with induced miR-34 in A549 – imaging, A549 dox-inducible miR-34, nuclei and caspase counts, primary screen (AID 1347080;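 active = compounds whose cell count with miR-34 switched on is under 0.7 times the count with it off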). To be noted: A549 miR-34 inducible, Hoechst nuclei count, 48 h.
Test [12] is described as follows: blockers of cellular phospholipid synthesis – cell-based, LOPAC library, screen 4, primary screen (AID 1347384; call rule not given here). To be noted: animal cells, phospholipid biosynthesis inhibition screen; at 10 µM.
A short description of test [13]: galactose survival enhancers in mitochondrial complex I cybrids – cell-based, galactose medium, ATP luminescence, primary screen (AID 1645843;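 active = z-score of at least 1.8 in each of two replicates, scored against plate mean and spread of sample wells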;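 note: positive z means more ATP and so rescue of galactose-driven cybrid death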). To be noted: complex I mutant cybrid cells, 72 h, stronger effect = higher value.
Test [14] in a line: P. berghei load reduction in hepatocytes – cell-based, HepG2, luciferase luminescence, HepG2 viability, primary screen (AID 624349; in the data active = parasite load remaining mostly below about 12%, no sharp cut-off; inactive = mostly above about 10%;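 note: 100% = mean of DMSO negative control wells on the same plate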). To be noted: P. berghei liver stage in HepG2, luciferase luminescence, concentration not given here; parasite load remaining: stronger effect = lower value; viability: measured here: HepG2 viability without parasites.
A short description of test [15]: viability loss in pontine glioma line – cell-based, SU-DIPG-XXV, MIPE5.0, CellTiter-Glo, qHTS, dose response (AID 1347065; cut-off not given, nearly all actives have AC50 up to about 26 µM;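 note: cells exposed to compound for 48 hours before ATP readout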). To be noted: CellTiter-Glo ATP luminescence.
Test [16] in a line: MELAS cybrid and Rieske KO viability enhancers – cell-based, MELAS cybrids, Rieske KO mouse fibroblasts, CellTiter-Glo, primary screen (AID 1508586;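 active = mean z-score across replicates of 1.96 or higher in either the MELAS or the Rieske mutant cell line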;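 note: z relative to plate mean and SD of compound and empty wells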). To be noted: low glucose.
Test [17] in a line: viability loss in pontine glioma line – cell-based, SU-DIPG-IV, MIPE4.0, CellTiter-Glo, qHTS, dose response (AID 1347063; cut-off not given, nearly all actives have AC50 up to about 30 µM;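 note: compound exposure lasted 48 hours before the viability readout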). To be noted: CellTiter-Glo ATP luminescence.
Test [18] is described as follows: growth inhibition of DIPG cells – cell-based, MIPE4.0 library, CellTiter-Glo luminescence, qHTS (AID 1347066; cut-off not given, nearly all actives have AC50 up to about 30 µM;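 note: cells exposed to compound for 48 hours before readout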). To be noted: SU-DIPG-VI viability, CellTiter-Glo ATP luminescence.
[19] abbreviates: stronger effect = lower value, cell number ratio, induced over uninduced.
[20] abbreviates: measured here: relative caspase fold change +Dox/-Dox.
The mark [21] stands for this setting: measured here: total cells with miR-34 induction, stronger effect = lower value.
The mark [22] stands for this setting: measured here: total cells without miR-34 induction.
Setting [23] is: MELAS cybrid survival, CellTiter-Glo 48 h, stronger effect = higher value.
Setting [24] is: Rieske KO mouse fibroblast survival, CellTiter-Glo 72 h.

Where “and” joins values, the source holds several entries; their conditions need not be identical. Equal entries are not always repeated. Results filed as inconclusive are left out. Calls of active or inactive are those of the source.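 Rule for the calls, unless noted: active = compounds lowering colon cancer cell viability after pretreatment blocking the GSK3B kinase; inactive = the rest.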

For the compound `CC(C)(C)C(=O)Oc1ccc(S(=O)(=O)Nc2ccccc2C(=O)NCC(=O)O)cc1`, the nuclear beta-catenin stimulation in test [1] (at 10 µM) is 0.7% (inactive); in test [1] (stimulation, at 2 µM), 1.7%. In test [2], the insulin secretion stimulation was 0% (inactive). Further, the viability decrease in test [3] was 66% (active). Besides, the tube area decrease in [4] is -2.9% (inactive). For the same compound, in test [5], the GLP1 secretion stimulation is 0.3% (inactive). Further, the inhibition of viability in test [6] is 24.1% (inactive). Also, the values for the viability decrease (inhibition) in test [7] and in test [8] were 70% (active) and 3.4% (inactive), respectively. For the same compound, the result in test [9], in test [10] and in [12] was inactive. For the same compound, the fold change in test [11] (setting [19]) is 1.07 (inactive); in test [11] (setting [20]) it was 1.11. For the same compound, the cell count worked out at 10600 in test [11] (setting [21]) and 9900 in test [11] (setting [22]). Moreover, the z-score in test [13] is 0.85 (inactive).
Consider `Clc1ccc(C(Cn2ccnc2)OCc2c(Cl)cccc2Cl)c(Cl)c1` (stereo not given), for which the parasite load remaining in test [14] was 26.3% (inactive) and 91.5% (inactive). The viability in test [14] was 46.9% and 87.2%. For the same compound, the nuclear beta-catenin stimulation in [1] (at 10 µM) was 1.3% (inactive); in test [1] (stimulation, at 2 µM) it was -1.1%. In addition, in test [2], the insulin secretion stimulation was 3.1% (inactive). Besides, in [3], the viability decrease was 110% (active). Moreover, the tube area decrease in [4] was 107% (active). Moreover, in test [5], the GLP1 secretion stimulation was 35.3% (active). Also, the inhibition of viability in test [6] was 113% (active). Further, the viability decrease (inhibition) was 132% (active) in test [7] and 101% (active) in test [8]. Further, the AC50 in [15] is 23.5 µM (active).
Turning to `CC(C(=O)O)c1ccc2c(c1)CC(=O)c1ccccc1S2` (stereo not given), the nuclear beta-catenin stimulation in test [1] (at 10 µM) was -0.5% (inactive); in test [1] (stimulation, at 2 µM) it was -1.2%. Also, the insulin secretion stimulation in [2] is 5.5% (inactive). Moreover, the viability decrease in test [3] is -7.1% (inactive). The tube area decrease in [4] was 2.5% (inactive). Further, the GLP1 secretion stimulation in test [5] was -2% (inactive). Besides, in test [6], the inhibition of viability is -2.7% (inactive). The values for the viability decrease (inhibition) in [7] and in [8] were 21.1% (inactive) and 7.9% (inactive), respectively. For the same compound, the outcome in [15] and in test [10] was inactive. The fold change is 0.901 (inactive) in [11] (setting [19]) and 0.594 in test [11] (setting [20]). Also, the values for the cell count in [11] (setting [21]) and in [11] (setting [22]) were 9750 and 10800, respectively. Moreover, the z-score in test [16] (setting [23]) was -0.314 (inactive); in [16] (setting [24]), 0.988.
For the compound `CC(C)OC(=O)OCOP(=O)(CO[C@H](C)Cn1cnc2c(N)ncnc21)OCOC(=O)OC(C)C`, the nuclear beta-catenin stimulation in test [1] (at 10 µM) was 6.3% (inactive); in [1] (stimulation, at 2 µM), 3%. Besides, the insulin secretion stimulation in test [2] is 13.8% (inactive). Moreover, in [3], the viability decrease was 2.2% (inactive). For the same compound, the tube area decrease in test [4] was 65.2% (active). For the same compound, the GLP1 secretion stimulation in [5] was -1.8% (inactive). In test [6], the inhibition of viability was 32.1% (inactive). The figures for the viability decrease (inhibition) in test [7] and in test [8] were 22.7% (inactive) and 47.8% (inactive), respectively. Further, the result in test [9], in test [17] and in test [18] was inactive.
Regarding `CC(=O)OCC(=O)[C@@]12N=C(C)O[C@@H]1C[C@H]1[C@@H]3CCC4=CC(=O)C=C[C@]4(C)[C@H]3[C@@H](O)C[C@@]12C`, the nuclear beta-catenin stimulation in [1] (at 10 µM) is 1.5% (inactive); in [1] (stimulation, at 2 µM), 3.9%. For the same compound, in test [2], the insulin secretion stimulation is 2.95% (inactive). Moreover, the viability decrease in test [3] is 0.4% (inactive). The tube area decrease in test [4] was 2.2% (inactive). Further, the GLP1 secretion stimulation in test [5] was 1.7% (inactive). Also, the inhibition of viability in test [6] was -21.6% (inactive). In addition, the viability decrease (inhibition) was 14.8% (inactive) in test [7] and -6.8% (inactive) in test [8]. The outcome in test [9], in test [18] and in [10] was inactive. The z-score was 0.598 (inactive) in test [16] (setting [23]) and 1.06 in test [16] (setting [24]).
Take `CCOC(=O)c1ccc(C#Cc2ccc3c(c2)C(C)(C)CCS3)nc1`: the nuclear beta-catenin stimulation is 6% (inactive) in [1] (at 10 µM) and 4.9% in [1] (stimulation, at 2 µM). Besides, the insulin secretion stimulation in test [2] is -1.4% (inactive). Besides, the viability decrease in [3] was 91.1% (active). The tube area decrease in test [4] is -6% (inactive). Further, the GLP1 secretion stimulation in [5] is -0.3% (inactive). Moreover, the inhibition of viability in test [6] was 98.6% (active). Also, the viability decrease (inhibition) is 126% (active) in test [7] and 98.1% (active) in test [8]. The result in [9], in [18] and in test [10] was inactive. Also, the fold change in test [11] (setting [19]) was 0.864 (inactive); in [11] (setting [20]), 0.957. The results for the cell count in test [11] (setting [21]) and in [11] (setting [22]) were 7750 and 8970, respectively. In addition, the z-score in test [16] (setting [23]) was 0.367 (inactive); in [16] (setting [24]), 0.684.

A word on the viability: it is a read-out of living cells in per cent, often relative to untreated cells. The AC50 is the concentration at which the activity in the assay is half-maximal.
